# Experimental data: PubChem BioAssay (NCATS)
# Where “and” joins values, the source holds several entries; their conditions need not be identical. Equal entries are not always repeated. Inconclusive results are not listed. More than one record can exist for a structure, and the calls need not agree. Calls of active or inactive are those of the source. Unless noted, the call rests on the fitted dose curve; in most records, active means well fitted curve in the direction sought with a large enough effect; inconclusive means small, poorly fitted or top-dose-only effect, or another doubt; inactive means no such curve, though single readings can be large; an effect the other way counts as inactive or inconclusive.
# Legend:
# [1] = qHTS profiling of the MIPE4 collection as inhibitors of Plasmodium falciparum (3D7) proliferation (AID 743344; call rule not given here;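 further: scaled between DMSO vehicle wells and 0.29 µM artemisinin as full inhibition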); settings: P. falciparum 3D7 in erythrocytes, SYBR Green DNA fluorescence, 72 h; at 28.5 µM unless noted
# Summary of the method: (§1)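 Parasite DNA was quantified by SYBR Green I fluorescence (ex 485, em 535 nm) after overnight lysis in saponin/Triton buffer at room temperature. Cultures at 0.3% parasitemia and 2.5% hematocrit were first exposed to compound for 72 h at 37 C; signals were normalised to artemisinin (0.29 uM) and vehicle wells.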
# [2] = qHTS profiling of the MIPE4 collection as inhibitors of Plasmodium falciparum (DD2) proliferation (AID 743345; call rule not given here); settings: P. falciparum Dd2 in erythrocytes, SYBR Green DNA, 72 h; at 28.5 µM unless noted
# Summary of the method: as §1
# [3] = qHTS profiling of the MIPE4 collection as inhibitors of Plasmodium falciparum (DD2) proliferation (Rep 2) (AID 743346; call rule not given here); settings: P. falciparum Dd2 in erythrocytes, SYBR Green DNA, 72 h; at 28.5 µM unless noted
# Summary of the method: as §1
# [4] = qHTS profiling of the MIPE4 collection as inhibitors of Plasmodium falciparum (HB3) proliferation (AID 743347; call rule not given here;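 further: plate controls were DMSO vehicle wells for no effect and artemisinin wells for full effect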); settings: P. falciparum HB3 in erythrocytes, SYBR Green DNA, 72 h; at 28.5 µM unless noted
# Summary of the method: as §1
# [5] = High-throughput drug toxicity screening in the BPDCN cell line Gen2.2 (AID 1224824; call rule not given here;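 further: cells exposed to compounds for 48 h before reading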); settings: Gen2.2 BPDCN cells; at 45.8 µM (top of the series) unless noted
# Summary of the method: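 Seed 500 exponentially growing Gen2.2 cells/well; add compounds by pin tool; incubate 48 h, 37 °C, 5% CO2; add CellTiter-Glo, 15 min RT; read luminescence. % activity vs DMSO (100%) and bortezomib (0%).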
# [6] = qHTS assay for measurement of the activity of small molecule inhibitors on Zika virus induced Caspase-3 activity in human iPSC derived neural progenitor cells (hNPCs) (AID 1224857); further: % of control where 0% means no effect; nearly all actives have a fitted effect of over 65% in size
# Summary of the method: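 Percent inhibition of virus-induced caspase-3/7 luminescence (Caspase-Glo), scaled between uninfected cells and Zika-infected cells. hNPCs received compound 1 hr before ZIKV at 2 FFU/cell, with 6 hours infection at 37 C.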
# [7] = qHTS assay for measurement of the activity of small molecule inhibitors on Zika virus induced Caspase-3 activity in human astrocytoma cells (AID 1224859);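 further: plate controls were ZIKV-infected untreated cells for no effect and uninfected cells for full effect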
# Summary of the method: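 Luminescent caspase-3/7 read-out (30 min reagent, room temperature) in human SNB-19 cells infected 6 h with ZIKV (2 FFU/cell) after 1 h compound pre-incubation; Data were normalised to uninfected and infected wells.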
# [8] = qHTS Screen of the MIPE 4.0 Collection Against Ewings Sarcoma (RDES) (AID 1259252); further: nearly all actives have a fitted effect of over 35% in size; further: potency means the concentration at half of the fitted maximal effect
# Summary of the method: (§2)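 After a 4 h attachment period in RPMI/5% FBS, cells were pin-dosed with test compounds; DMSO served as negative and 9.2 uM bortezomib (final) as positive control. Luminescent CellTiter-Glo signal at 48 h defined viability.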
# [9] = qHTS Screen of the MIPE 4.0 Collection Against Ewings Sarcoma (TC32) (AID 1259256); further: nearly all actives have a fitted effect of over 45% in size; further: potency means the concentration at half of the fitted maximal effect
# Summary of the method: as §2
# [10] = qHTS Screen of the MIPE 4.0 Collection Against Ewings Sarcoma (TC71) (AID 1259253); further: nearly all actives have a fitted effect of over 40% in size; further: potency means the concentration at half of the fitted maximal effect
# Summary of the method: as §2
# [11] = qHTS Screen of the MIPE 4.0 Collection Against Ewings Sarcoma (EW8) (AID 1259255); further: nearly all actives have a fitted effect of over 35% in size; further: potency means the concentration at half of the fitted maximal effect;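 on viability: 100% = DMSO-treated cells and 0% = medium-only wells without cells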
# Summary of the method: as §2
# [12] = qHTS profiling for inhibitors of Plasmodium falciparum (HB3) proliferation (AID 743324); settings: Plasmodium falciparum HB3 blood-stage proliferation; at 28.7 µM (top of the series) unless noted;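 further: 100% = DMSO vehicle wells and 0% = artemisinin-treated control wells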
# Summary of the method: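 SYBR Green fluorescence (485 ex/535 em) of lysed cultures, incubated overnight at room temperature in the dark, quantifies parasite DNA. Infected erythrocytes at 0.3% parasitemia and 2.5% hematocrit were exposed 72 h; values normalized to DMSO and 0.29 uM artemisinin controls.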
# [13] = Identifying Small Molecule Inhibitors of Pancreatic Cancer Stem Cells (A278, Adherent) (AID 1259361);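 further: viability read after 48 h compound exposure; nearly all actives have a fitted effect of over 35% in size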
# Summary of the method: (§3)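 Adherent (2D) versus sphere (3D) formats; spheres generated 14 d in SCM beforehand. Compound transferred by pin tool after 4 h, 48 h incubation, CellTiter-Glo endpoint.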
# [14] = P-glycoprotein substrates identified in KB-3-1 adenocarcinoma cell line, qHTS therapeutic library screen (AID 1346986); further: nearly all actives have a fitted effect of over 60% in size;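 further: potency means the concentration at half of the fitted maximal effect; potency is for cytotoxicity meaning loss of cell viability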
# Summary of the method: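 Dose-response cytotoxicity, KB-3-1 vs P-gp-high KB-8-5-11, no colchicine in assay medium. Read: CellTiter-Glo at 72 h.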
# [15] = Identifying Small Molecule Inhibitors of Pancreatic Cancer Stem Cells (SN12C, Adherent) (AID 1259358);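 further: cell survival measured after 48 h of compound exposure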
# Summary of the method: as §3
# [16] = Identifying Small Molecule Inhibitors of Pancreatic Cancer Stem Cells (SN12C, Spheroid) (AID 1259360); settings: Potency: SN12C spheroid viability; further: potency means the concentration at half of the fitted maximal effect
# Summary of the method: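 Viability is scored by CellTiter-Glo luminescence 48 h after dosing, expressed as percent activity against vehicle and no-cell references. Spheroid formats rely on cells cultured 14 days in stem cell media beforehand.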
SMILES,"parasite growth, % of DMSO control [1]","parasite growth remaining, % of DMSO control (lower = more inhibition) [2]","parasite growth, % of control (lower = inhibition) [3]","growth, % of control [4]","cell viability, % of control (lower = more cytotoxic) [5]",Potency [6],Potency [7],Potency [8],Potency [9],Potency [10],Potency [11],"remaining proliferation (% of control), lower = more inhibition [12] [%]",IC50 (viability decrease) [13],Potency [14],Potency [15],Potency [16]
COc1ccc(-c2oc3c(CC=C(C)C)c(O)cc(O)c3c(=O)c2O)cc1,4.59%,9.79%,11.9%,4.42%,188%,inactive,inactive,14.8 µM (active),23.5 µM (active),,,,,,,
C#C[C@]1(O)CC[C@H]2[C@H]3CCc4cc(OC)ccc4[C@H]3CC[C@@]21C,76.5%,98.2%,90.2%,87.7%,211%,inactive,,20.9 µM (active),,29.6 µM (active),,,,,,
CON(C)C(=O)N1N=C(c2cc(F)ccc2F)S[C@]1(CCCN)c1ccccc1,13.1%,10.1%,18.3%,,16.8%,inactive,inactive,,inactive,,inactive,,,,,
CCCCn1c(=O)n(Cc2ccccc2F)c(=O)c2[nH]c(Cc3ccc(NC(C)=O)cc3)nc21,115%,85.9%,43.7%,314%,50.4%,inactive,inactive,inactive,inactive,20.9 µM (active),,30.8,13.2 µM (active),inactive,,
CCOC(=O)[C@@H](N)CCC(=O)N[C@@H](CSCc1ccccc1)C(=O)N[C@@H](C(=O)OCC)c1ccccc1,89.7%,86.5%,163%,101%,39.6%,inactive,inactive,inactive,,inactive,,64.9,,,inactive,inactive
CCOC(=O)[C@H]1O[C@H]1C(=O)N[C@@H](CC(C)C)C(=O)NCCC(C)C,15.6%,12.9%,15.6%,,74.8%,inactive,inactive,inactive,18.7 µM (active),2.96 µM (active),,,,,,
O=S(=O)(O)c1ccc2cc(N=Nc3cc(S(=O)(=O)O)c4cccnc4c3O)ccc2c1,84.5%,87.9%,77.8%,47.7%,63.9%,inactive,inactive,18.7 µM (active),16.6 µM (active),14.8 µM (active),,,,,,
CCCCC(C=O)NC(=O)C(CC(C)C)NC(=O)OCc1ccccc1 (centres undefined),4.5%,8.7%,9.29%,,52.9%,,inactive,,inactive,,11.8 µM (active),,,,,
Cc1ccc(S(=O)(=O)Nc2nc3ccccc3nc2Nc2ccc3nsnc3c2)cc1,25.4% [at 9.64 µM],88% [at 9.64 µM],36% [at 9.64 µM],77.4% [at 9.64 µM],7.38% [at 23.2 µM],inactive,inactive,8.12 µM (active),16.2 µM (active),12.9 µM (active),,,,inactive and 20.6 µM (active),,
O=C(CCCN1CCN(c2ccc(F)cc2)CC1)NC1c2ccccc2CSc2ccccc21 (centres undefined),76%,98.7%,80.9%,57.9%,91.5%,inactive,inactive,,16.6 µM (active),16.6 µM (active),,,,,,
COc1ccc2c(c1)CC[C@H]1[C@@H]2CC[C@]2(C)[C@@H](NCCCCCCN3C(=O)C=CC3=O)CC[C@H]12,,95.3%,,,154%,inactive,inactive,,,16.6 µM (active),inactive,,20.9 µM (active),,,20.9 µM (active)
O=C(CC12CC3CC(CC(C3)C1)C2)Nc1cccc2nc(NCCNCCO)ccc12,4.99%,13.2%,15.5%,4.24%,5.97%,inactive,inactive,14.8 µM (active),13.2 µM (active),7.43 µM (active),,,,,,
Cc1ccc(C(=O)N(CCCN)[C@@H](c2oc3cc(Cl)ccc3c(=O)c2Cc2ccccc2)C(C)C)cc1,4.68%,8.7%,8.99%,5.08%,8.98%,inactive,inactive,inactive,inactive,,inactive,,,,,
CCC(c1ccc(O)cc1)C(CC)c1ccc(O)cc1 (centres undefined),84.9%,90%,75%,106%,149%,inactive,inactive,0.743 µM (active),1.48 µM (active),,1.87 µM (active),,,,,
